FBW7 activator: FBW7 E3 ligase activators, primary screen, biochemical, AlphaScreen, human | F-box/WD repeat-containing protein 7 (Homo sapiens), Q969H0 | AlphaScreen FBW7–phospho-cyclin E peptide binding, activator screen | normalized activity (activation), % at 26.1 µM | 650,000 tested, 0.13% active; in the data active means normalized activity above about 1.9%;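 further: purified mutant Fbw7 with reduced substrate affinity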
MITF inh: MITF inhibitors, primary screen, biochemical, AlphaScreen, human. AlphaScreen MITF homodimerization, bead proximity signal. inhibition, % at 2.6 µM. 650,000 tested, 0.91% active; in the data active means inhibition above about 50%;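 further: 0% = vehicle wells with protein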
Target sequence (O75030 whole entry, looked up): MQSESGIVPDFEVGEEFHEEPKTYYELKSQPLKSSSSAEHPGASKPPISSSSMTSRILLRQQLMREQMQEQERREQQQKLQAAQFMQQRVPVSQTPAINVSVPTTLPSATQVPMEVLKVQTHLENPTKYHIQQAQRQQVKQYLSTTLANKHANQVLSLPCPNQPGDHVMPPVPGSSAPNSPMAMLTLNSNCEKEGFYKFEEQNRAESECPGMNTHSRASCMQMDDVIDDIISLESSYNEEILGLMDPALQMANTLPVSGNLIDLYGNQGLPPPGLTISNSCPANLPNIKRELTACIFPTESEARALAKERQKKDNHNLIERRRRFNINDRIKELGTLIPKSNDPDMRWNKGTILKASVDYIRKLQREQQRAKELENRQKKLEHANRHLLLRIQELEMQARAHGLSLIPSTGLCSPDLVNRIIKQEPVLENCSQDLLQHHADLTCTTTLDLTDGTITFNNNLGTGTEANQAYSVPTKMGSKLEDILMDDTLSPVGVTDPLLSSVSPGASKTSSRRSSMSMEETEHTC
GPR151 ag: activators of human GPR151, primary screen, cell-based, PathHunter beta-arrestin, luminescence; PathHunter beta-arrestin GPR151 cells; activation, % at 11.2 µM; 650,000 tested, 1% active; AID 1508602, 2020; in the data active means activation above about 4.9%;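 further: 0% = median of compound wells and 100% = cells with positive control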
TEAD-YAP inh: TEAD-YAP interaction inhibition, primary screen, TEAD-YAP interaction inhibitor project, luminescence, HEK-TIYL cells. TEAD-Gal4/YAP UAS-luciferase luminescence. inhibition, % at 9.12 µM. 640,000 tested, 1.4% active. AID 1259422, 2018; in the data active means inhibition above about 32%;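 further: 0% = median of test compound wells and 100% = reference inhibitor wells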
GPR151 conf act: GPR151 activators, triplicate retest, confirmation, cell-based, PathHunter beta-arrestin, luminescence. shares compounds with GPR151 ag. GPR151 PathHunter beta-arrestin cells, 90 min; % of EA-reagent control over plate median. activation, % at 11.2 µM. 6,700 tested, under 10 active. AID 1508609, 2020;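 active means mean percent activation across replicates above the confirmation screen cutoff of 4.91%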
GPR119 counter: GPR119 activators in beta-arrestin cells, counter-screen for GPR151 activator project, cell-based, PathHunter beta-arrestin, luminescence, triplicate; 90 min; 0 = compound-well median, 100 = enzyme-acceptor control; 6,700 tested, 0.3% active; activation, % at 11.2 µM; shares compounds with GPR151 ag;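 active means mean percent activation in the counterscreen above 29.09%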;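 further: counterscreen on off-target GPR119 to flag nonselective hits from the GPR151 activator screen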
The depositor's hits bear a star; · = no result given; ! = repeats disagree. Hits are enriched below; roughly 3.5% of the tested compounds scored in any of these assays.

SMILES | FBW7 activator | MITF inh | GPR151 ag | TEAD-YAP inh | GPR151 conf act | GPR119 counter
CC(=O)Nc1ccc(Nc2cc(C)nc(Nc3ccc(C(F)(F)F)cc3)n2)cc1 | -0.1 | 1.8 | 5.3* | 16.2 | -0.2 | 12.4
Cn1c(=O)cc(N2CCCC2)n(Cc2ccc(F)cc2F)c1=O | 0.0 | 10.1 | -0.8 | 1.0 | · | ·
CC(C)c1nc2ccccc2c2nn(CC(=O)N3CCN(C(=O)c4ccco4)CC3)c(=O)n12 | -0.1 | -6.5 | 15.1* | 9.6 | 0.4 | 3.7
Cc1cc2cc(C#N)c(NCCNC(=S)NCCCN(C)C)nc2cc1C | -0.1 | 0.4 | 1.6 | -9.5 | · | ·
COC(=O)c1ccc(NC(=O)/C=C/c2ccccc2Cl)cc1 | 1.3 | 5.3 | 6.1* | -5.1 | -0.4 | 5.7
C[N+](C)(C)C/C=C1/COCO1 | 0.1 | 11.4 | 13.5* | 2.2 | -1.0 | -8.2
BrC(=C(c1ccccc1)c1ccccc1)c1ccccc1 | -0.1 | -2.5 | -1.3 | -0.6 | · | ·
O=C(Nc1cc(C(F)(F)F)ccc1F)C1CCCC1 | -0.1 | -3.1 | 12.7* | -9.3 | 1.0 | 7.5
CCN(CC)S(=O)(=O)c1ccc(N/N=C/c2ccc(O)cc2)nc1 | 0.0 | 22.3 | 5.7* | 1.8 | 0.5 | 3.4
O=C(O)C1CCCN(c2ncnc3scc(-c4ccccc4)c23)C1 (stereo not given) | 0.2 | 4.4 | 17.9* | -5.2 | -1.4 | -3.8
COc1ccc(Cc2nnc(SCC(=O)Nc3ccc(C)c([N+](=O)[O-])c3)o2)cc1 | -0.1 | 9.9 | 7.4* | 8.5 | -0.1 | -8.5
CCOc1ccccc1CN1CCC(C(=O)NCc2ccc(C)cc2)CC1 | -0.1 | 21.1 | -0.2 | 5.2 | · | ·
CC[n+]1c(/C=C2\Sc3ccc(-c4ccccc4)cc3N2CCO)ccc2cc(OC)ccc21 | -1.2 | -22.4 | 13.9* | 91.1* | -0.3 | -0.1
CCOCC(=O)Nc1cc([N+](=O)[O-])ccc1C | 0.0 | -7.6 | 6.2* | 0.7 | 0.2 | -4.5
CCOC(=O)c1cccc(Nc2c(-c3ccc(C)c(C)c3)c(=O)c2=O)c1 | 0.0 | 2.0 | 11.6* | -3.8 | 0.9 | -2.1
COc1cccc(CNC(=S)NC2CCCC2)c1 | -0.2 | -7.0 | 6.3* | 4.5 | -0.1 | -6.6
CC(=O)NCC(=O)NCC1Cc2cc(-c3cnccn3)cc(Cl)c2O1 (stereo not given) | 0.0 | -3.9 | 4.9* | -12.6 | -0.7 | -2.0
CCOC(=O)N1CCN(S(=O)(=O)c2cc(C(=O)O)ccc2F)CC1 | -0.1 | 0.6 | 5.8* | -5.8 | 0.5 | 12.6
COc1cccc(-c2nc(C3CCCN3C(=O)CCCC(=O)O)n3ccccc23)c1 (stereo not given) | -0.8 | -17.0 | 5.7* | -8.6 | 0.8 | 5.6
N#C/C(=C\c1ccc(-c2cc(Cl)ccc2Cl)o1)C(=O)Nc1cccc2ncccc12 | · | -1.1 | 5.7* | · | 0.1 | 7.6
Cc1cnc(Nc2ccc(-n3ccnc3)cc2)nc1NCCN(C(C)C)C(C)C | -0.1 | -3.2 | 7.0* | -1.4 | -0.2 | -0.7
CCOC(=O)c1sc(NC(=O)CSc2nnc(CNC(=O)c3ccc([N+](=O)[O-])cc3)n2C)c(C(=O)OCC)c1C | 0.2 | 16.6 | 1.3 | -16.8 | · | ·
O=C(Cc1csc(NC(=O)c2cccs2)n1)NO | -0.1 | 12.0 | -0.7 | 0.1 | · | ·
Cc1ccc(S(=O)(=O)/N=C(\CN2CCCCC2)N2CCCCC2)cc1 | 0.0 | 4.5 | 5.4* | 1.9 | -0.5 | -5.6
CCCCCCCNC(=O)COc1ccc2c(c1)C(=O)CC(C)(C)O2 | 0.1 | -11.9 | 1.0 | 2.6 | · | ·
SMILES | FBW7 activator | MITF inh | GPR151 ag | TEAD-YAP inh | GPR151 conf act | GPR119 counter
CN1CCCN(Cc2ccccc2F)CC1 | -0.2 | 11.5 | 0.5 | -0.5 | · | ·
CCCCC1=CC2=C(c3ccco3)C(=O)C(C)(OC(=O)c3ccc(OC)cc3)C(=O)C2=CO1 (stereo not given) | 0.1 | 20.7 | -0.8 | · | · | ·
O=C1CCCN1CCCNc1ccnc(NCCCN2CCCC2=O)n1 | 0.0 | 7.0 | 2.1 | -5.7 | · | ·
CC(=O)N=c1nc(-c2ccccc2)n(-c2ccccc2)s1 | -0.1 | -11.2 | 6.9* | -15.8 | -1.1 | -10.0
COc1ccc(/C(O)=C2/C(=O)C(=O)N(CCN3CCOCC3)C2c2ccc(C(C)(C)C)cc2)cc1 (stereo not given) | -0.1 | 9.8 | 7.0* | 2.7 | -0.7 | -5.0
COc1cccc(-n2c(SCC(=O)Nc3nccs3)nnc2-c2cccnc2)c1 | 0.0 | 3.6 | -0.6 | -3.1 | · | ·
CCn1c(=O)c2c(nc3n2CC(C)CN3c2ccc(C)c(C)c2)n(C)c1=O (stereo not given) | 0.0 | 4.0 | 0.1 | 5.6 | · | ·
COC(=O)C1=C(N)OC2=C(C(=O)CC(c3ccccc3)C2)C1c1ccsc1 (stereo not given) | -0.1 | -20.4 | 1.7 | 2.2 | · | ·
O=C(Nc1cccc(Cl)c1Cl)c1ccccc1[N+](=O)[O-] | 0.0 | -11.8 | -0.1 | -5.6 | · | ·
O=C1c2cccc([N+](=O)[O-])c2C(=O)N1Cc1ccco1 | -0.3 | 13.7 | 5.2* | 7.0 | -0.6 | -11.8
Nc1c(C(=O)NCC2CCCO2)c2nc3ccccc3nc2n1CCc1ccccc1F (stereo not given) | 0.5 | 3.9 | 0.2 | 4.6 | · | ·
CC(=O)Nc1cccc(Oc2nnc(-c3ccc(C)cc3)c3ccccc23)c1 | 0.0 | -7.7 | -0.2 | 2.1 | · | ·
COc1ccc2c(c1)c(=O)oc1cc(OC(C)C(=O)O)ccc12 (stereo not given) | 0.1 | 5.3 | -2.3 | 10.0 | · | ·
CCn1cc(C(=O)NC2CC3(CCCC3)Oc3ccccc32)c(C)n1 (stereo not given) | 0.0 | 0.8 | -0.3 | -7.9 | · | ·
COc1cc(-c2nc3ccc(C(=O)NCCc4ccccc4)cc3nc2-c2cc(OC)c(OC)c(OC)c2)cc(OC)c1OC | 0.1 | 9.8 | 0.2 | 7.7 | · | ·
COc1ccc2c(CN3C(=O)C(=O)N(C4CCCC4)C3=O)cc(=O)oc2c1 | 0.0 | 3.5 | 10.2* | -18.8 | 0.9 | 6.3
Cc1ccc(C2CC(c3cccs3)=NN2C(=O)CSc2nnc(CNC(=O)COc3ccccc3)n2-c2cccc(C)c2C)cc1 (stereo not given) | -0.1 | -9.8 | -0.5 | -1.1 | · | ·
Cc1cc(C)cc(NC(=O)c2cnc3ccc(C)cn3c2=O)c1 | 0.1 | -2.7 | -1.1 | 5.9 | · | ·
O=c1[nH]nc(Cc2ccccc2)c2ccccc12 | 0.0 | 4.1 | 0.2 | -12.9 | · | ·
Cc1ccc(C(=O)Nc2c(C)cccc2C(=O)O)cc1C | -0.1 | 1.2 | 0.8 | -3.1 | · | ·
O=C(CN1CCN(S(=O)(=O)c2ccccc2)CC1)c1ccco1 | 0.2 | 10.8 | -0.5 | 6.4 | · | ·
C=CCNC(=O)CN1CCN(C(c2ccccc2)c2ccccc2)CC1 | -0.1 | 43.6 | 6.2* | 9.7 | -0.2 | -0.7
